The structures appear in SMILES notation. Results filed as inconclusive are left out. A call without a number means that no potency is given here. Calls of active or inactive are those of the source. The call rests on the fitted dose curve; in most records, active means well fitted curve in the direction sought with a large enough effect; inconclusive means small, poorly fitted or top-dose-only effect, or another doubt; inactive means no such curve, though single readings can be large; an effect the other way counts as inactive or inconclusive.

The first assay concerns the target Aldehyde dehydrogenase, mitochondrial (Homo sapiens) (UniProt P05091). The assay can be described thus: qHTS for Inhibitors of the Aldehyde Dehydrogenase Family (ALDH2) Primary screen (AID 2061308). Further: nearly all actives have a fitted effect of over 55% in size. The settings on record: ALDH2 enzyme inhibition qHTS, 1536-well; series mostly up to 56 µM. In general terms: In qHTS, concentration-response curves come from the screen itself.
`CNc1oc(-c2cccc3ccccc23)nc1C(=O)OC`: the Potency result was “inactive”.

Regarding `CC1CCC(C(=O)Nc2ccc([S+](=O)([O-])Nc3nccs3)cc2)CC1` (stereo not given), the Potency result was “inactive”.

Turning to `COc1cccc(CNc2ccc(S(=O)(=O)Nc3ncccn3)cc2)c1O`, the Potency result is “inactive”.

Take `CCC(=O)NC(c1ccc(C)cc1)c1cc([N+](=O)[O-])c2cccnc2c1O` (stereo not given): the Potency entry was “inactive”.

`O=C(Nc1ccc(N2CCOCC2)c(C(F)(F)F)c1)Nc1nnc(-c2ccncc2)s1`: the Potency entry is “inactive”.

As for `CCCn1c(C)nc2c(NCC(C)(C)CN(C)C)nc(C)nc21`, the Potency entry is “inactive”.

For `CCSC1=NS(=O)(=O)c2ccccc21`, the Potency result was “inactive”.

`O=C(Nc1ccc(Cl)c(Cl)c1)Nc1ncc(-c2ccncc2)s1`: the Potency entry was “inactive”.

Take `Cc1cc(NS(=O)(=O)c2ccc(NC(=O)Cc3ccc(C)c(C)c3)cc2)no1`: the Potency result was “inactive”.

As for `CCOc1ccccc1-c1nnc2n1N=C(c1ccc(OC)c(OC)c1)CS2`, the Potency result is “inactive”.

As for `O=C(OCC#CCSc1nnc(-c2ccc(Cl)cc2)o1)c1ccc(F)cc1`, the Potency entry was “inactive”.

On to `CN(C)c1cccc(-c2nccc(N3CCC(C(N)=O)CC3)n2)c1`, for which the Potency result is “inactive”.

Turning to `O=C1CCCC2=C1C(c1[nH]ncc1Cl)NC(=NCc1ccoc1)N2` (stereo not given), the Potency entry is “inactive”.

As for `Cc1cc(C)nc(NC(=S)N2CCN(c3ncccc3C(F)(F)F)CC2)c1`, the Potency entry was “inactive”.

On to `FC(F)(F)c1ccccc1-c1nc(NCc2ccc(-c3cccc(Cl)c3)cc2)c2ccccc2n1`, for which the Potency result is “inactive”.

As to `Cc1ccc(-c2cc(C(=O)Nc3ccc(-n4cccn4)cc3)c3ccccc3n2)cc1C`, the Potency result was “inactive”.

For `CCCCN(C)C(=O)Cn1nc(-c2ccc(C(F)(F)F)cc2)ccc1=O`, the Potency entry was “inactive”.

Turning to `COc1cccc(C2c3c(ncn(-c4ccccc4)c3=N)Oc3ccc4ccccc4c32)c1OC` (stereo not given), the Potency entry is “inactive”.

For `CCCCNC(=S)NCCCN(Cc1ccc(Cl)c(Cl)c1)c1ccc(Br)cn1`, the Potency entry was “inactive”.

Turning to `CCOc1ccc(CCNC(=O)c2cc3ccccc3n2Cc2ccc(Cl)c(F)c2)cc1OCC`, the Potency entry is “inactive”.

Consider `COc1cc(O)c(C(CC(=O)N2CC(C)CC(C)C2)c2ccc(O)cc2)c(OC)c1` (stereo not given), for which the Potency result was “inactive”.

As for `C=C1CC[C@H]2C(=C)CC[C@H]3C(=C)C(=O)O[C@@H]3[C@@H]12`, the Potency result is “inactive”.

As to `COc1ccc(-c2nnc3n2N=C(c2ccccc2OC)CS3)cc1`, the Potency entry was “inactive”.

Regarding `O=C1CCc2cc(S(=O)(=O)Nc3ccc4ncccc4c3)ccc2N1`, the Potency entry was “inactive”.

As for `COCCNc1cc2c(cc1[S+](=O)([O-])Nc1ccc(C)c(C)c1)CCC(=O)N2`, the Potency entry is “inactive”.

As for `COc1ccc(OC)c(-c2nnc(NC(=O)Nc3ccc4ccccc4c3)s2)c1`, the Potency result is “inactive”.

Take `COc1ccc(Cl)cc1S(=O)(=O)N1CCN(S(=O)(=O)c2ccc3c(c2)OCCO3)CC1`: the Potency entry was “inactive”.

For `Cn1cc(P(=O)(c2ccccc2)c2ccccc2)c2ccccc21`, the Potency result was “inactive”.

On to `CC(C)c1cccc(C(C)C)c1NC(=O)Nc1ccc(Sc2ccc([N+](=O)[O-])cc2)cc1`, for which the Potency result is “inactive”.

As to `COCCNc1nc(C)nc2c1nc(-c1ccccc1)n2CCCN1CCCCC1C` (stereo not given), the Potency entry was “inactive”.

`COC(=O)c1ccccc1NC(=O)c1ccc(F)cc1F`: the Potency result was “inactive”.

Take `CC(C)(C)OC(=O)NCc1nnc(C(C(=O)OCc2ccccc2)c2ccccc2)s1` (stereo not given): the Potency result was “inactive”.

For `O=C1C[C@]23C=CCN4CCC5c6cc7c(cc6N1[C@@]5(CC2)C43)OCO7` (stereo not given in full), the Potency entry is “inactive”.

Turning to `Cn1nnnc1Sc1ncnc2scc(-c3ccccc3Cl)c12`, the Potency entry was “inactive”.

Take `COc1cccc(C2c3c(ncn(-c4ccccc4OC)c3=N)Oc3ccc4ccccc4c32)c1` (stereo not given): the Potency result is “inactive”.

On to `Cc1ccccc1C(=O)N1CCc2cc(-c3nc(NC(=O)Cc4ccc5c(c4)OCCO5)sc3C)ccc21`, for which the Potency result was “inactive”.

For the compound `COc1ccc2nc(-c3ccc(N(C)C)cc3)sc2c1`, the Potency entry is “inactive”.

`O=C(OCC#CCSc1nnc(-c2cccc3ccccc23)o1)c1ccc(F)nc1`: the Potency result was “inactive”.

Consider `CCN(CC)CCCn1c(-c2ccccc2)nc2c(NCc3ccccc3)nc(C)nc21`, for which the Potency result was “inactive”.

With `O=C(CNC(=O)c1ccc(Cl)cc1)OC(C(=O)Nc1cc(C(F)(F)F)ccc1Cl)c1ccccc1` (stereo not given), the Potency entry is “inactive”.

Another assay concerns the target Retinaldehyde dehydrogenase 3 (Homo sapiens) (UniProt P47895). The assay can be described thus: qHTS for Inhibitors of the Aldehyde Dehydrogenase Family (ALDH1A3) Primary screen (AID 2061315). The settings on record: ALDH inhibition qHTS; series mostly up to 56 µM.
In the case of `CNc1oc(-c2cccc3ccccc23)nc1C(=O)OC`, the Potency result is “inactive”.

As for `CC1CCC(C(=O)Nc2ccc([S+](=O)([O-])Nc3nccs3)cc2)CC1` (stereo not given), the Potency entry was “inactive”.

Regarding `COc1cccc(CNc2ccc(S(=O)(=O)Nc3ncccn3)cc2)c1O`, the Potency result was “inactive”.

With `CCC(=O)NC(c1ccc(C)cc1)c1cc([N+](=O)[O-])c2cccnc2c1O` (stereo not given), the Potency entry is “inactive”.

On to `O=C(Nc1ccc(N2CCOCC2)c(C(F)(F)F)c1)Nc1nnc(-c2ccncc2)s1`, for which the Potency entry was “inactive”.

As for `CCCn1c(C)nc2c(NCC(C)(C)CN(C)C)nc(C)nc21`, the Potency result was “inactive”.

On to `CCSC1=NS(=O)(=O)c2ccccc21`, for which the Potency result was “inactive”.

As for `O=C(Nc1ccc(Cl)c(Cl)c1)Nc1ncc(-c2ccncc2)s1`, the Potency result is “inactive”.

As to `Cc1cc(NS(=O)(=O)c2ccc(NC(=O)Cc3ccc(C)c(C)c3)cc2)no1`, the Potency result was “inactive”.

For `CCOc1ccccc1-c1nnc2n1N=C(c1ccc(OC)c(OC)c1)CS2`, the Potency result is “inactive”.

Take `O=C(OCC#CCSc1nnc(-c2ccc(Cl)cc2)o1)c1ccc(F)cc1`: the Potency entry is “inactive”.

Consider `CN(C)c1cccc(-c2nccc(N3CCC(C(N)=O)CC3)n2)c1`, for which the Potency entry was “inactive”.

Regarding `O=C1CCCC2=C1C(c1[nH]ncc1Cl)NC(=NCc1ccoc1)N2` (stereo not given), the Potency result was “inactive”.

As to `Cc1cc(C)nc(NC(=S)N2CCN(c3ncccc3C(F)(F)F)CC2)c1`, the Potency entry is “inactive”.

Turning to `FC(F)(F)c1ccccc1-c1nc(NCc2ccc(-c3cccc(Cl)c3)cc2)c2ccccc2n1`, the Potency result was “inactive”.

Consider `Cc1ccc(-c2cc(C(=O)Nc3ccc(-n4cccn4)cc3)c3ccccc3n2)cc1C`, for which the Potency result is “inactive”.

For `CCCCN(C)C(=O)Cn1nc(-c2ccc(C(F)(F)F)cc2)ccc1=O`, the Potency result was “inactive”.

On to `COc1cccc(C2c3c(ncn(-c4ccccc4)c3=N)Oc3ccc4ccccc4c32)c1OC` (stereo not given), for which the Potency entry is “inactive”.

For the compound `CCCCNC(=S)NCCCN(Cc1ccc(Cl)c(Cl)c1)c1ccc(Br)cn1`, the Potency result was “inactive”.

Consider `CCOc1ccc(CCNC(=O)c2cc3ccccc3n2Cc2ccc(Cl)c(F)c2)cc1OCC`, for which the Potency result is “inactive”.

Regarding `COc1cc(O)c(C(CC(=O)N2CC(C)CC(C)C2)c2ccc(O)cc2)c(OC)c1` (stereo not given), the Potency entry is “inactive”.

`C=C1CC[C@H]2C(=C)CC[C@H]3C(=C)C(=O)O[C@@H]3[C@@H]12`: the Potency result is “inactive”.

With `COc1ccc(-c2nnc3n2N=C(c2ccccc2OC)CS3)cc1`, the Potency result is “inactive”.

In the case of `O=C1CCc2cc(S(=O)(=O)Nc3ccc4ncccc4c3)ccc2N1`, the Potency result was “inactive”.

`COCCNc1cc2c(cc1[S+](=O)([O-])Nc1ccc(C)c(C)c1)CCC(=O)N2`: the Potency result was “inactive”.

Consider `COc1ccc(OC)c(-c2nnc(NC(=O)Nc3ccc4ccccc4c3)s2)c1`, for which the Potency result was “inactive”.

In the case of `COc1ccc(Cl)cc1S(=O)(=O)N1CCN(S(=O)(=O)c2ccc3c(c2)OCCO3)CC1`, the Potency entry was “inactive”.

Turning to `Cn1cc(P(=O)(c2ccccc2)c2ccccc2)c2ccccc21`, the Potency entry is “inactive”.

Turning to `CC(C)c1cccc(C(C)C)c1NC(=O)Nc1ccc(Sc2ccc([N+](=O)[O-])cc2)cc1`, the Potency result is “inactive”.

Regarding `COCCNc1nc(C)nc2c1nc(-c1ccccc1)n2CCCN1CCCCC1C` (stereo not given), the Potency entry is “inactive”.

`COC(=O)c1ccccc1NC(=O)c1ccc(F)cc1F`: the Potency result was “inactive”.

As to `CC(C)(C)OC(=O)NCc1nnc(C(C(=O)OCc2ccccc2)c2ccccc2)s1` (stereo not given), the Potency result is “inactive”.

In the case of `O=C1C[C@]23C=CCN4CCC5c6cc7c(cc6N1[C@@]5(CC2)C43)OCO7` (stereo not given in full), the Potency result is “inactive”.

As for `Cn1nnnc1Sc1ncnc2scc(-c3ccccc3Cl)c12`, the Potency result was “inactive”.

Take `COc1cccc(C2c3c(ncn(-c4ccccc4OC)c3=N)Oc3ccc4ccccc4c32)c1` (stereo not given): the Potency result is “inactive”.

Regarding `Cc1ccccc1C(=O)N1CCc2cc(-c3nc(NC(=O)Cc4ccc5c(c4)OCCO5)sc3C)ccc21`, the Potency result was “inactive”.

Regarding `COc1ccc2nc(-c3ccc(N(C)C)cc3)sc2c1`, the Potency entry was “inactive”.

Turning to `O=C(OCC#CCSc1nnc(-c2cccc3ccccc23)o1)c1ccc(F)nc1`, the Potency entry was “inactive”.

For the compound `CCN(CC)CCCn1c(-c2ccccc2)nc2c(NCc3ccccc3)nc(C)nc21`, the Potency entry was “inactive”.

In the case of `O=C(CNC(=O)c1ccc(Cl)cc1)OC(C(=O)Nc1cc(C(F)(F)F)ccc1Cl)c1ccccc1` (stereo not given), the Potency entry is “inactive”.

(Values after PubChem BioAssay (NCATS).)
